# Source: PubChem BioAssay AID602127 (Broad Institute, 2011)
# Entries with a potency or affinity are not part of this list. Active and inactive are the calls of the source.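 The calls were made as follows: active = every repeat test judged active, meaning a falling signal with potency within twice the top valid dose; inconclusive = repeat tests disagree on the call; inactive = every repeat test inactive, including signal moving upward.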
# Target: Cyclin-dependent kinase 2 (Homo sapiens) (UniProt P24941)
# Test: CDK2 kinase inhibitors, off-target check, dose response, selectivity assay for Dyrk1A inhibitor project, biochemical, cherry-picked samples (AID 602127)
smiles,measurement,value
COc1ccc2c(c1)[nH]c1c(C)nccc12,outcome,inactive
